{"source": "the supplement of paper PMC11417369", "note": "In all, about 25,000 sequences were measured (“ln(normalized median fluorescence intensity)”: median about 6.7, highest 2% from about 10 on). The sample as a whole holds a higher share of the highest values than the screen did."}
{"test_system": "PfHDP1 homeodomain (GST-tagged)", "assay": "gcPBM binding intensity (ln(normalized median fluorescence intensity)); higher = stronger DNA binding", "procedure,_shortened": "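Binding intensity is defined as the maximum Masliner-normalised natural-log median intensity across replicate spots for either probe orientation. It was measured on an Agilent 4 × 180k array of primer-extended double-stranded 36-bp intergenic genomic probes and negative controls, to which GST-tagged P. falciparum DNA-binding domains made in E. coli were applied for 1 h in 1× PBS with 1% milk, 0.2 mg/ml BSA, 0.5% salmon testes DNA and 0.03% Triton X-100. Detection was by Alexa488 anti-GST antibody and scanning at 488 nm.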"}
{"sequence": "AAAATGTATTCTCTCATGCACACTTTCTTTAAGGGA [CACACA_site2196]", "gcPBM binding intensity (ln)": 8.5}
{"sequence": "ATTATGCACCAACACACACACACACTCCTAAAAAAT [CACACA_site8822]", "gcPBM binding intensity (ln)": 11.7}
{"sequence": "TACACCCATAGACACACACACACGCATAAAAAAAAA [CACACA_site8428]", "gcPBM binding intensity (ln)": 6.85}
{"sequence": "TAAAACTTATACAAATGTACAAATATATATATATAT [XGTACX_site4661]", "gcPBM binding intensity (ln)": 9.19}
{"sequence": "TATATACATATATGCACACAAAAAAATATATATTTT [CACACA_site1729]", "gcPBM binding intensity (ln)": 10.1}
{"sequence": "TTTTTTATTTTGTGCACACACATAAAAATATATATA [CACACA_site761]", "gcPBM binding intensity (ln)": 11.4}
{"sequence": "TGTAATCAAAAAAATAGTACATAAATTGTGTATACT [XGTACX_site5908]", "gcPBM binding intensity (ln)": 6.57}
{"sequence": "TTAAAATTCAAAAAAAAAAATCAGAATATCAGAAAA [CACACA_negctrl_site1361]", "gcPBM binding intensity (ln)": 5.92}
{"sequence": "AAAATATAATATAATGCACACATAAAAAAAAAAAAA [CACACA_site7989]", "gcPBM binding intensity (ln)": 9.84}
{"sequence": "ATATATCTATAAAAGGCTTCCCACTTTTTTTGTCAA [TGCATGCA_negctrl_site332]", "gcPBM binding intensity (ln)": 6.39}
{"sequence": "TAAATTTTTAAATACACACATACACCCATACAGACA [CACACA_site548]", "gcPBM binding intensity (ln)": 7.18}
{"sequence": "ATATATATATTAATTACACACAAAAAAAAAAAAAAA [CACACA_site1165]", "gcPBM binding intensity (ln)": 7.49}
{"sequence": "TTATATTTATAAAATTGTATACCCCTTCTAACTTTC [CACACA_negctrl_site250]", "gcPBM binding intensity (ln)": 6.7}
{"sequence": "TTTTTTTATATAGACACAAAAGAAAATTACATATAC [CACACA_negctrl_site235]", "gcPBM binding intensity (ln)": 6.49}
{"sequence": "AAATAAATCTTATGCACACAAATAATTAATTAAACA [CACACA_site1693]", "gcPBM binding intensity (ln)": 10.7}
{"sequence": "AATGTGCAAACAAACTGTACTTTTTTTTTTTTTTTT [XGTACX_site928]", "gcPBM binding intensity (ln)": 10.6}
{"sequence": "TCTTGTTCGCCCTATTGTACAAACATATATTGTGAT [XGTACX_site2884]", "gcPBM binding intensity (ln)": 7.27}
{"sequence": "TATTAATAAATATGTTTACACACGAAAATACATTTT [CACACA_site1012]", "gcPBM binding intensity (ln)": 6.35}
{"sequence": "TTTTTTTTGGTATAATGTACATTTTCACTTATGTAT [XGTACX_site3259]", "gcPBM binding intensity (ln)": 6.97}
{"sequence": "TTTATGTGTATGTTTACACACATAAAAAAATATATG [CACACA_site3039]", "gcPBM binding intensity (ln)": 6.54}
{"sequence": "AAAAAAATAGTCTTCTTGCACTTTTTAATTTATTTT", "gcPBM binding intensity (ln)": 6.7}
{"sequence": "AATATATATATTAGAGTGCACATAATTATTTGCTAA", "gcPBM binding intensity (ln)": 8.88}
{"sequence": "ATATATATATAAAGTTGTACATTTTTTATTTTTTCA [XGTACX_site7847]", "gcPBM binding intensity (ln)": 8.52}
{"sequence": "CCATAATATTATAGACGTACGAATATATATAAAAGA [XGTACX_site7295]", "gcPBM binding intensity (ln)": 7.24}
{"sequence": "ATAATGAACAAAGTAGTGCACTTTCCTTATCTTTTC", "gcPBM binding intensity (ln)": 10.7}
{"sequence": "CATATGTATATGACTACACACAAGGGTGTACCTATA [CACACA_site6670]", "gcPBM binding intensity (ln)": 6.34}
{"sequence": "TCTTTAACAAGTTAAACACACATACCTATATACATA [CACACA_site7237]", "gcPBM binding intensity (ln)": 6.47}
{"sequence": "AATATAAACAGACACACACACATATAGATTTATATT [CACACA_site7382]", "gcPBM binding intensity (ln)": 6.8}
{"sequence": "AAACAAGTAATTGTTATTATTATTATATTATTATTA [CACACA_negctrl_site402]", "gcPBM binding intensity (ln)": 6.12}
{"sequence": "AAAAAATAGAATATGGGTACTAAAAAGATACAAACA [XGTACX_site4464]", "gcPBM binding intensity (ln)": 6.84}
{"sequence": "TTATATTTAGTATATGCACACTTTATGTTTGTTATT [CACACA_site5163]", "gcPBM binding intensity (ln)": 9.53}
{"sequence": "TTTATTTTATCATTTGCACACGCACCCAGACATAAA [CACACA_site4347]", "gcPBM binding intensity (ln)": 10.6}
{"sequence": "TTTTCATTTTTCTTTACACACATATATATATATATA [CACACA_site2236]", "gcPBM binding intensity (ln)": 9.23}
{"sequence": "AAAAAAAAAAAAAGGTGTACATGCAAAATAAATTCT [XGTACX_site4592]", "gcPBM binding intensity (ln)": 6.48}
{"sequence": "TAATATAGAAAATGCATACACACTTTATATATATAT [CACACA_site911]", "gcPBM binding intensity (ln)": 8.61}
{"sequence": "AGTAATAGTTTGTGCACACTCAAGTATATCATAGAT [CACACA_site6082]", "gcPBM binding intensity (ln)": 11.1}
{"sequence": "AAGATTAAACATTGCACACAAAAACATATTTTCTAT [CACACA_site530]", "gcPBM binding intensity (ln)": 9.7}
{"sequence": "ACATAAAATAAATATACACACATATGTATATATTAT [CACACA_site3041]", "gcPBM binding intensity (ln)": 6.59}
{"sequence": "GTTATATGAACTTATATACACACCATTTTTGTAAAT [CACACA_site695]", "gcPBM binding intensity (ln)": 6.69}
{"sequence": "AAAAGATAATTATGCACACACACACCCAGACACAAC [CACACA_site5428]", "gcPBM binding intensity (ln)": 10.4}
{"sequence": "TTATGGTGCAACATTATGCACACCGTTAAATAACTA [CACACA_site3846]", "gcPBM binding intensity (ln)": 11.4}
{"sequence": "TGTGCCCAAAATTATGCACACACCTAAAATTAATTT [CACACA_site2914]", "gcPBM binding intensity (ln)": 10.5}
{"sequence": "TCTACATATTAATTATGTACGAATTATTATTAGTAA [XGTACX_site6924]", "gcPBM binding intensity (ln)": 6.03}
{"sequence": "AATAGCTAGCTGTGCACACAAACATATTTTCCAAAT [CACACA_site880]", "gcPBM binding intensity (ln)": 10.3}
{"sequence": "TTTTTAATTTTGTGGGTGCTTTCGTGTTATTATATA", "gcPBM binding intensity (ln)": 7.23}
